High-throughput results: PubChem BioAssay, National Center for Advancing Translational Sciences (NCATS)
Hits are enriched below; roughly 12% of the tested compounds scored in any of these assays.
Sm TGR inh: blocks Schistosoma mansoni thioredoxin glutathione reductase | Q962Y6 | purified TGR, DTNB reduction, TNB absorbance 405 nm | Potency, µM (doses to about 114 µM), for inactives: top-dose activity change, negative = inhibition, actives largely listed as inhibitors | 3% of 360,000 active | AID 485364; also: % is scaled to controls: 0 for no effect and ±100 for the full control effect; nearly all actives have a fitted effect of over 60% in size
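First, TGR (20 nM dispensed) and NADPH were mixed with compound. Second, a 15 min room-temperature incubation followed. Third, further NADPH and then DTNB were added to start the reaction. Finally, TNB absorbance was monitored kinetically.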
Pf growth 48h: inhibits P. falciparum growth in the first generation, 48 h. P. falciparum luciferase growth in erythrocytes, 48 h. Potency, µM (doses to about 28.7 µM), without a hit: at the highest dose activity change, negative = inhibition, most hits filed as inhibitors. 5.9% of 310,000 active. AID 504832; also: % is scaled to controls: 0 for no effect and ±100 for the full control effect
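Here the parasites carry a stable luciferase gene and grow inside erythrocytes in Albumax-based RPMI medium with compound for one erythrocytic cycle. Activity is scored as loss of luminescent signal.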
SARS PLP yeast: blocks SARS-CoV papain-like protease in a yeast assay. S. cerevisiae expressing SARS-CoV PLpro, growth rescue. Potency, µM (titrated, usually from 32.9 µM), inactives show at the highest dose activity, positive = growth rescue, actives largely listed as activators. 0.19% of 330,000 active. AID 485353; calls by dose curve; also: 0% is about no effect; nearly all actives have a fitted effect of over 55% in size
Pf growth 96h: inhibits malaria parasite growth, 96 h; P. falciparum luciferase reporter growth, 96 h; Potency, µM (titrated, usually from 28.7 µM), inactives show at the highest dose activity change, negative = inhibition, most hits filed as inhibitors; 6.9% of 320,000 active; also: % is scaled to controls: 0 for no effect and ±100 for the full control effect
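Erythrocytes infected with luciferase-expressing P. falciparum were dispensed at 2% hematocrit and 0.05% parasitemia (final), then incubated with compounds 96 hours at 37 C in 5% CO2. Luminescence after detection reagent addition reported growth.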
The depositor's hits bear a star; ? = inconclusive; . = no result shown; [ ] = dose if it differs, or a comment. Unless noted, calls follow the shape of the dose curve; as a rule, active = well fitted curve in the direction sought with a large enough effect; inconclusive = small, poorly fitted or top-dose-only effect, or another doubt; inactive = no such curve, though single readings can be large; an effect the other way counts as inactive or inconclusive. Potency is read from the fitted curve at half-maximal effect.

SMILES | Sm TGR inh | Pf growth 48h | SARS PLP yeast | Pf growth 96h
O=C(NCc1ccccn1)c1cccc(S(=O)(=O)Nc2ccccc2Cl)c1 | -9.2% | ? | 4.0% | 14.5%
COC(=O)c1ccccc1S(=O)(=O)N1CCC(NC(=O)c2ccccc2)CC1 | -10.6% | ? | 0.5% | -21.1%
Cc1ccc(CNC(=O)c2cn(C)c3ccc(S(=O)(=O)N4CCOCC4)cc3c2=O)cc1 | -0.8% | ? | -0.8% | ?
COc1ccc2c(c1)[C@H]1[C@H](CO2)[C@H](c2ccccc2)[C@]2(C)C(=O)Nc3ccc(Br)cc3C(=O)N12 | . | . | 9.0% | .
CN(CC(=O)Nc1cccc(F)c1)C(=O)c1ccc(COc2ccccc2)o1 | -5.6% | ? | -1.5% | ?
Cc1nn(C)c(C)c1S(=O)(=O)N(CC(=O)NCc1cccs1)c1ccc(C(C)C)cc1 | 3.5% | 0.9% | -10.4% | 9.28µM*
Cc1ccc(-c2nc3ncccc3o2)cc1NC(=O)c1ccc(-c2cccc(Cl)c2C)o1 | -10.1% | . | . | .
CCN(CC)C(=O)Cn1cc(S(=O)(=O)CC(=O)Nc2ccc(C(N)=O)cc2)c2ccccc21 | ? | -6.6% | -2.7% | ?
COc1ccc(-c2nn(-c3ccc(F)cc3F)c3c2cnc2ccc(F)cc23)cc1 | 4.7% | . | . | .
O=C(Nc1ccnn1C1CCN(C(=O)Cc2cccc(Cl)c2)CC1)C1CC1 | -4.1% | -6.6% | 6.9% | 13.1µM*
O=c1c2ccccc2nnn1CCN1CCOCC1 | 11.3% | 29.0% | 1.4% | 39.9%
O=c1nc(-c2ccccc2)cc(C(F)(F)F)[nH]1 | 8.0% | ? | 1.2% | ?
COc1ccc(NC(=O)C(OC)c2ccccc2)cc1Cl (stereo unspecified) | -13.9% | -2.4% | 13.9% | 231.1%
COc1ccc(CNC(=O)C2CCN(c3nnc(-n4cccc4CNc4ccc(C)cc4)s3)CC2)c(OC)c1 | -5.3% | . | . | .
Cc1[nH]c(=O)[nH]c(=O)c1/C=N/NC(=O)[C@@H](NC(=O)OC(C)(C)C)C(C)C | 35.5µM* | 22.1% | -7.0% | 0.0%
Cc1ccc(N2C(=O)CC(Sc3ncn[nH]3)C2=O)cc1C (stereo unspecified) | 0.316µM* | 3.3% | -45.6% | ?
COc1cc(C(=O)Oc2ccccc2/C=N/NC(=O)c2ccc(Cl)cc2)cc(OC)c1OC | 4.7% | 13.1µM* | 4.1% | 5.7%
CCOC(=O)c1c(CN2CCN(CCO)CC2)n(-c2ccccc2)c2cc(Br)c(O)cc12 | 2.5% | 2.08µM* | -0.3% | 1.65µM*
CCCC(=O)NC(Oc1ccc(C(C)=O)cc1)C(Cl)(Cl)Cl (stereo unspecified) | 28.2µM* | 29.6% | 0.1% | -14.1%
O=c1c2ccccc2[nH]c(=S)n1CCCN1CCC(Cc2ccccc2)CC1 | 0.1% | -16.5%[0.00184 µM] | 1.9% | 25.0%
CCCCNC(=O)c1cc2cccc([N+](=O)[O-])c2[nH]1 | 0.5% | 2.62µM* | -4.0% | ?
COc1ccccc1NC(=O)C(=O)NCC(c1ccco1)N1CCc2ccccc21 (stereo unspecified) | -6.3% | 11.7µM* | -1.6% | ?
Cc1cc(N2CCN(C(c3ccccc3)c3ccccc3)CC2)n2ncnc2n1 | 4.6% | -22.4% | . | -20.9%
COc1ccc(C(=O)c2ncc(C(F)(F)F)cc2Cl)cc1 | 2.2% | 6.3% | 1.0% | 22.8%
CCOC(=O)N1CCN(C(=O)c2ccc3nc(N4CCC(C)CC4)sc3c2)CC1 | -25.8% | ? | 3.9% | 163.5%
SMILES | Sm TGR inh | Pf growth 48h | SARS PLP yeast | Pf growth 96h
O=C(Nc1cc(S(=O)(=O)N2CCOCC2)ccc1N1CCOCC1)c1cccs1 | -0.5% | -20.6% | 0.7% | ?
O=C(NCC1CCCCC1)c1cccc(S(=O)(=O)N2CCCC2)c1 | -9.9% | 10.4µM* | -3.1% | ?
CN(CCC1CCOCC1)C(=O)CC1C(=O)NCCN1Cc1ccoc1 (stereo unspecified) | ? | 35.5% | 0.9% | -7.8%
COc1ccc(OC)c(NC(=O)CCc2nnc3ccc(N4CCC(C)CC4)nn23)c1 | -25.6% | ? | 22.5% | 34.3%
O=C(NNC(=O)C1CC=CCC1)c1ccccc1O (stereo unspecified) | 11.8% | 54.1% | 2.3% | ?
COc1ccc(N(CC(=O)NCc2cccs2)S(=O)(=O)c2c(C)nn(C)c2C)cc1 | -0.1% | . | -0.4% | ?
CCOc1ccc(C(=O)OCC(=O)N(Cc2ccccc2)Cc2ccccc2)cc1OC | 1.7% | 11.7µM* | -4.3% | ?
CSc1nc(NCCOCCO)c2sc3nc(-c4ccco4)c4c(c3c2n1)CCC4 | 3.16µM* | -29.5% | 1.2% | .
COc1ccccc1C(=O)c1c(C)c(CCC#N)n2ccccc12 | -24.4% | 0.6% | -4.9% | -10.0%
Cc1ccc(NC(=O)CCC(=O)c2cccs2)nc1 | 50.1µM* | 44.5% | 0.2% | 29.0%
CCCCN1C=C(C(=O)OC)C(c2ccccc2Cl)C(C(=O)OC)=C1 | 8.1% | -18.7%[1.15 µM] | -0.3% | -21.2%
CC1=C(C(=O)Nc2cccnc2)C(c2ccc(Cl)cc2)n2nc(SCc3ccccc3)nc2N1 (stereo unspecified) | -1.7% | . | . | .
COc1ccc(N(CC(=O)NCCSCc2ccco2)S(=O)(=O)c2ccc(C)cc2)cc1 | 28.2µM* | ? | 1.7% | 59.5%
Cc1ccc(N(Cc2cc3ccccc3[nH]c2=O)C(=O)c2cccs2)cc1C | -3.6% | 11.7µM* | 0.6% | ?
CC(C)(C)OC(=O)N1CCC(c2c(C(=O)NCc3ccco3)cnn2-c2ccc(F)cc2F)CC1 | -27.2% | . | . | .
CNC(=O)N(O)C1N(/N=C/c2ccccc2O)C(=S)SC1(C)C (stereo unspecified) | 7.0% | -9.4% | 0.1% | 62.9%
Cc1cc(C)c(C#N)c(Sc2nnnn2-c2ccccc2)n1 | 4.7% | -3.4% | -0.4% | 2.33µM*
Cc1cc2n(c1)CCn1c(C)ccc1-2 | 44.7µM* | 15.8% | 2.3% | .
Cc1c(C(=O)N2CCCC2)oc2c1-c1nn(CC(=O)NCc3ccccc3Br)cc1CC2 | -28.9% | . | . | .
Cc1ccccc1NC(=O)c1ccc(F)c(S(=O)(=O)N2CCN(c3ccccn3)CC2)c1 | -3.3% | 13.1µM* | ? | .
COc1ccc(C(=O)NCc2cccs2)cc1S(=O)(=O)N1CCOCC1 | -6.6% | ? | 0.4% | 4.15µM*
CCCn1c2ccc(F)cc2c2nnc(NN)nc21 | 16.9% | ? | -4.3% | 1.2%
CCS(=O)(=O)c1oc(-c2ccc(F)cc2)nc1S(=O)(=O)c1ccccc1 | 0.708µM* | . | . | .
CCOc1cc(/C=N/Nc2nc(=O)[nH]nc2C)ccc1O | 0.3% | 2.33µM* | -0.1% | 17.3%
CCn1cc[n+](C)c1P(c1ccccc1)c1ccccc1 | -8.9% | 1.31µM* | 4.2% | ?
O=c1c2c(nc3n1CCCCC3)sc1c(O)c(Br)ccc12 | -1.9% | 2.5% | -10.4% | .
CCCc1nc(SCc2ccccn2)c2c(=O)n(C)c(=O)n(C)c2n1 | -24.5% | . | 2.1% | -13.6%
Cc1ccccc1C(=O)Oc1ccccc1C(=O)N1CCOCC1 | 2.5% | -13.5% | 8.0% | 8.28µM*
CN(C)Cc1c(O)ccc2ccccc12 | 1.12µM* | ? | -0.5% | -3.3%
